Screening results as filed in PubChem.
These entries were drawn from the full list.
aSyn 5UTR act: Activators via SNCA 5'UTR binding, MLPCN | alpha-synuclein 5'UTR reporter, activators screen | activity score, % (tested at 7.5 µM), hits read low | 300,000 tested, 7.1% active | AID 1814, 2009; in the data active = activity score below about -60%
Of the large screens only hits and unclear results are named; the others gave an inactive call.

Nc1ccccc1Nc1cc(-c2ccccc2)[nH]n1	aSyn 5UTR act -171
O=C1CCCC/C1=C/Nc1ccc(C(=O)O)cc1	aSyn 5UTR act -72
O=C(N/N=C/c1cn(-c2ccccc2)nc1-c1cc2ccccc2o1)c1ccccc1Br	aSyn 5UTR act -114.8
CC(=O)c1cnc2cc(-c3ccc(C)cc3)nn2c1C	aSyn 5UTR act -243
CCCC(C)NC(=O)c1cccc(Oc2ccccc2)c1 (stereo unspecified)	aSyn 5UTR act -64
COc1cccc(/C=N/Nc2ccc(C(=O)O)cc2)c1O	none
c1ccc(-c2nc(-c3nccc4ccccc34)oc2-c2ccccc2)cc1	aSyn 5UTR act -81.8
CN1CCN(S(=O)(=O)c2ccc(Br)c3nsnc23)CC1	aSyn 5UTR act -69.8
O=C(N/N=C\c1cc(Br)ccc1O)c1ccc(S(=O)(=O)N2CCCCC2)cc1	none
c1ccc2c(Nc3ccc4c(c3)OCCO4)c3c(nc2c1)CCCC3	aSyn 5UTR act -82
CCOC(=O)c1cnc2c(ccc3ccccc32)c1NCCCN(C)C	aSyn 5UTR act -357.5
C(=C\c1ccccc1)/C=N/N1CCN(c2ccccn2)CC1	aSyn 5UTR act -152.9
N/C(Cc1cccs1)=N\OC(=O)COc1ccc(Br)cc1Cl	aSyn 5UTR act -163.3
Cc1ccsc1/C=N/Nc1ncnc2nc[nH]c12	aSyn 5UTR act -90
CNC(=O)c1c(NC(=O)c2cccc(C)c2)sc2c1CCC2	aSyn 5UTR act -213.4
O=C(c1cccs1)N1CCN(c2nc3c(F)cc(F)cc3s2)CC1	aSyn 5UTR act -78
O=C(c1cc(-c2cccc(Cl)c2)on1)N1CCCCCC1	aSyn 5UTR act -174.8
Cn1cnnc1SCC(=O)Nc1ccc2nc(SCc3ccccc3F)sc2c1	aSyn 5UTR act -163.2
Cc1cccc2sc(NC(=O)c3ccc(Cl)s3)nc12	aSyn 5UTR act -198.9
O=[N+]([O-])c1ccccc1OCCOc1ccccc1[N+](=O)[O-]	aSyn 5UTR act -138
Cc1ccc(-c2nc(Nc3cccc(C)c3)sc2CC(=O)O)cc1	aSyn 5UTR act -143
N#Cc1c(NC(=O)C2CC2)sc2c1CCCCC2	aSyn 5UTR act -119.2
O=C(CSc1ccc(-c2cccs2)nn1)c1cccs1	aSyn 5UTR act -68.4
CC1CC1C(=O)Nc1nc2ccc(Cl)cc2s1 (stereo unspecified)	aSyn 5UTR act -134.1
Cc1cc(NC(=O)CSc2nc(C3CC3)nc3sc4c(c23)CCC(C)C4)no1 (stereo unspecified)	aSyn 5UTR act -70
O=C(NN=C1CCCC1)c1ccn[nH]1	aSyn 5UTR act -76.5
O=C(N/N=C\c1ccc(Oc2ccccc2)cc1)c1csnn1	aSyn 5UTR act -96
O=C(C1CCCCN1S(=O)(=O)c1ccccc1[N+](=O)[O-])N1CCCC1 (stereo unspecified)	aSyn 5UTR act -61.7
O=C(Nc1ccc(-c2cn3ccsc3n2)cc1)C1CCCC1	aSyn 5UTR act -95
Nc1nccc(-c2ccc(-n3cccc3)cc2)n1	aSyn 5UTR act -132.1
CCCc1cc(=O)n2[nH]c(-c3ccc(Br)cc3)cc2n1	aSyn 5UTR act -87.3
O=C(NCCO)c1ccc2c3n(nc2c1)-c1ccccc1CO3	aSyn 5UTR act -105
Nc1nnc(SCc2coc(-c3ccc(Cl)cc3)n2)s1	aSyn 5UTR act -118
CCC(Sc1nc2ccccc2c(=O)[nH]1)C(=O)Nc1ccc(C(C)=O)cc1 (stereo unspecified)	aSyn 5UTR act -79
O=C(Nc1ccc(-n2ccc(C(F)(F)F)n2)cc1)Nc1cccc(Cl)c1	aSyn 5UTR act -81
O=C(c1ccccc1)N1CCN(c2ncnc3c(-c4ccccc4)nsc23)CC1	aSyn 5UTR act -125.0
O=C(/C=C1\NC2(CCCC2)Cc2ccccc21)C(=O)N/N=C/c1ccccc1O	none
Cc1ccsc1C(=O)NCCc1c[nH]c2ccccc12	aSyn 5UTR act -123
CC1CN(C(=O)c2ccccc2)C(=Nc2cccc(S(=O)(=O)N(C)C)c2)S1 (stereo unspecified)	none
O=c1c2oc3nc4c(cc3c2ncn1CCCc1ccccc1)CCCC4	aSyn 5UTR act -105.1
O=[N+]([O-])c1ccc2nc(-c3ccc(Cl)cc3)n(OCc3ccccc3)c2c1	aSyn 5UTR act -243.1
N#Cc1cc2c(nc1SCC(=O)Nc1sc3c(c1C#N)CCC3)CCC2	aSyn 5UTR act -141
Cc1ccc(Cn2c(O)c(N=NC(=S)Nc3ccccc3F)c3ccccc32)cc1	none
COc1ccc(C(NC(C)=O)c2ccc3cccnc3c2O)c(OC)c1 (stereo unspecified)	none
COc1cccc(-c2ccc(SCc3ccccn3)nn2)c1	aSyn 5UTR act -84
CC1=Nc2cc(C(=O)NCCCOC(C)C)ccc2Sc2ccc(C)cc21	none
CCCCOC(=O)Nc1nc2ccc(OC)cc2s1	aSyn 5UTR act -102.9
O=C(COC(=O)c1cccs1)c1ccc2ccccc2c1	aSyn 5UTR act -121
O=[N+]([O-])c1ccc(-c2csc(NN=C3CCCC3)n2)cc1	aSyn 5UTR act -177
Cc1csc(SCC(=O)Nc2sccc2C(N)=O)n1	aSyn 5UTR act -110
O=c1c2ccccc2nnn1-c1ccc(Br)cc1	aSyn 5UTR act -169
CCN(Cc1ccccc1)C(=O)CCCOc1ccccc1	aSyn 5UTR act -91.4
CCN1C(=O)N/C(=C/c2cc(C)n(Cc3ccccc3)c2C)C1=O	aSyn 5UTR act -63
Cc1ccc(C(=O)/C=C/Nc2cccc(O)c2)cc1	aSyn 5UTR act -194
CC1=Nc2cc(C(=O)NCC3CCCO3)ccc2Sc2ccc(Br)cc21 (stereo unspecified)	aSyn 5UTR act -112.9
CCCCC1CCC(c2nc(-c3cccnc3)no2)CC1 (stereo unspecified)	aSyn 5UTR act -91.5
COc1ccc(CCN2CCCC(CN(C)C(=O)c3ccoc3)C2)cc1 (stereo unspecified)	aSyn 5UTR act -108.6
O=C(Nc1ccc2nc(-c3ccco3)[nH]c2c1)c1cccs1	aSyn 5UTR act -190.4
